Sampled rows, rich in hits. Any-hit rate of the full collection: about 4.1%.
hgDAF12 agonist: agonists of H. glycines DAF-12 nuclear receptor | activation, % at 6.8 µM | HEK293 GAL4-hgDAF12 UAS-luciferase reporter, agonist luminescence; normalized to butyrate control | 370,000 tested, 1.8% active;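 active means activation above a cutoff set at the mean of all screened compounds plus 3 SD, cut at about 10% in these data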
DAX1 inh-1: NR0B1 (DAX1) inhibition; HEK293 Gal4-DAX1 luciferase reporter, luminescence; AID 504766; inhibition, % at 6.75 µM; 340,000 tested, 0.99% active; P51843;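 active means inhibition above the mean over all tested compounds plus 3 SD, cut at about 4.2% in these data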;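 further: inhibition shows as a rise in luminescence from relieved DAX1 repression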
Target sequence (P51843 207-470 limits assumed): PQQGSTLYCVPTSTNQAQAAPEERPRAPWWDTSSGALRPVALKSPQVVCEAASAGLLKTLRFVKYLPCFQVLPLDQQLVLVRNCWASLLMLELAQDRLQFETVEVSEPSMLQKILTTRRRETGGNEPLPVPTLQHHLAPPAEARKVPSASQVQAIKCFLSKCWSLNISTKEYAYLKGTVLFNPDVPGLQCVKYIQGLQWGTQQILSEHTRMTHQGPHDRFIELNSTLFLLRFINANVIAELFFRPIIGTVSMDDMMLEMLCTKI
hcDAF12 agonist: H. contortus DAF-12 activation, primary screen; activation, % at 6.8 µM; 370,000 tested, 1.4% active; AID 652067; HEK293 hcDAF-12 lit1-tk-luc reporter, luminescence; 0% DMSO, 100% Δ7-dafachronic acid;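 active means activation above the mean of all tested compounds plus 3 SD, cut at about 5.5% in these data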
DAX1 inh-2: blocks DAX1 repression of SF-1 activated StAR promoter | HEK293T StAR-luciferase reporter, SF-1/DAX-1 repression relief | inhibition, % at 6.8 µM | 370,000 tested, 1.1% active | AID 652010;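 active means inhibition above the mean over all tested compounds plus 3 SD, cut at about 3.6% in these data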;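 further: higher inhibition means more luminescence from relief of DAX-1 repression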
ssDAF12 agonist: activates DAF-12 receptor from parasite S. stercoralis; HEK293 ssDAF-12/GRIP1 lit1-tk-luc reporter, luminescence; % of 3 µM dafachronic acid response; activation, % at 6.8 µM; 370,000 tested, 1% active; AID 652126;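 active means activation above the mean over all tested compounds plus 3 SD, cut at about 0.9% in these data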
Hits are given with their value; - = inactive; . = no result shown.

SMILES	hgDAF12 agonist	DAX1 inh-1	hcDAF12 agonist	DAX1 inh-2	ssDAF12 agonist
CC(N)c1csc(Nc2nncc3ccccc23)n1 (centres undefined)	-	.	-	-	-
CC(NCCc1ccc(S(N)(=O)=O)cc1)C(=O)NCCc1ccc(F)cc1 (centres undefined)	-	5.1	-	-	-
COCCCNC(=S)N(CCCN(C)C)Cc1cc2cc3c(cc2[nH]c1=O)OCCO3	-	-	-	-	-
COc1ccccc1OCc1ccc(C(=O)NC2CCCCC2)o1	-	-	-	-	-
CCOC(=O)COc1ccccc1C1Nc2ccccc2C(=O)N1c1cccc(Cl)c1 (centres undefined)	12	-	-	-	-
O=C(c1ccccc1)c1cnc(Nc2ccccc2Cl)s1	.	6.8	.	.	.
Cc1ccc(C(=O)/C=C/c2ccc3ncccc3c2)cc1	-	-	-	-	-
NNc1ncnc2sc3c(c12)CCC3	12	6.3	-	-	-
O=C(CCC1CCCC1)NCCCNC(=O)CCC1CCCC1	-	-	5.9	-	-
CC(C)C[C@H]1COc2cc(Br)ccc2S(=O)(=O)N1Cc1cn(Cc2ccc(Cl)cc2)nn1	-	.	-	-	-
Oc1ccc(F)c(CN2CCN(c3ncc(Cc4ccccc4)cn3)CC2)c1	-	.	-	-	-
Cc1csc(C(C#N)C(=O)c2cc3ccccc3o2)n1 (centres undefined)	-	-	-	3.9	-
COC(=O)c1cc(=O)c2c([N+](=O)[O-])ccc(OC)c2o1	-	4.6	-	-	-
COc1ccc(N2CC(O)=C(c3nc(-c4ccc(Cl)cc4)cs3)C2=N)cc1	12	-	-	-	-
CCCCS(=O)(=O)N1CCCc2nc(-c3ccc(OC)cc3)ccc21	-	.	-	-	-
COc1ccc(-c2ccc(SCc3ccccn3)nn2)cc1OC	-	-	-	-	-
Nc1c(C(=O)N2CCCC2)sc2nc3c(cc12)CCCCCC3	-	-	-	-	-
O=C(NCc1cccc(F)c1)Nc1nnc([C@H]2C[C@H](O)[C@@H](CO)O2)s1	-	.	-	-	-
O=C(O)CC1COc2ccccc2N1C(=O)c1ccccc1Cl (centres undefined)	-	-	-	-	1.5
COc1ccccc1NS(=O)(=O)c1cccc2cccnc12	-	5.4	-	-	-
CSc1nc2ccc(NC(=O)c3cc4ccccc4o3)cc2s1	12.0	-	-	-	-
CCCc1cc(=O)[nH]c(SCCN2C(=O)c3ccccc3C2=O)n1	-	5.5	-	-	-
CCCCOc1ccc(-c2csc(N)n2)cc1[N+](=O)[O-]	11	-	-	-	-
CCO[C@@H]1OC(C(N)=O)=C[C@H](C2CCCCC2)[C@H]1CCCO	-	4.3	-	-	-
CN(C1CCCCC1)S(=O)(=O)c1ccc(S(=O)(=O)N2CCN(CCC#N)CC2)cc1	-	5.7	-	-	-
SMILES	hgDAF12 agonist	DAX1 inh-1	hcDAF12 agonist	DAX1 inh-2	ssDAF12 agonist
C=CCNc1cccc2c1S(=O)(=O)N[C@H](C)CO2	-	.	-	-	-
O=C(Nc1cccc2nsnc12)c1cccs1	-	-	-	-	-
COc1ccc(C(N)=S)cc1	-	4.3	-	-	-
O=C(NCCOc1ccccc1F)C1CC(=O)N(Cc2ccccc2)C1 (centres undefined)	-	-	-	-	-
N#Cc1ccc(S(=O)(=O)N2CCCc3nc(-c4ccc(Br)cc4)ccc32)cc1	-	.	-	-	1.4
COCCCNC(=O)c1ccc(OC)c(OC2CCN(C(C)C)CC2)c1	-	5.2	-	-	-
COc1ccc(OC)c(-c2nc(C(=O)NCCCN3CCOCC3)cc3c2[nH]c2ccccc23)c1	-	-	-	-	1.0
Cc1sc2nc(SCC(=O)Nc3cccc(C(=O)O)c3)[nH]c(=O)c2c1C	-	-	-	-	-
c1ccc(-c2nc3ccccc3n2C(c2ccccc2)c2nc3ccccc3[nH]2)cc1 (centres undefined)	12	.	-	-	-
CCOC(=O)Nc1ccc(S(=O)(=O)N2CCC(c3nc4ccccc4[nH]3)CC2)cc1	-	-	-	-	-
